# How the values were obtained:
# Test in all cases: PBM binding z-score (relative to random genomic background probes); higher = stronger binding; sequences stand for … in GC…GCGATTGACAGCGTAGAATGAAGG
# [1] = system: FXR:RXRa (NR concentration 270 nM, RXRa partner concentration 90 nM)
# Outline: (§1)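 Random background probes are the reference for binding z-scores. These scores derive from regression-normalized fluorescence on custom Agilent 4×180K protein-binding microarrays incubated 1 h with ligand-free nuclear receptor dimers. Binding was detected with antibodies against each partner (one per run).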
# [2] = system: LXRa:RXRa (NR concentration 270 nM, RXRa partner concentration 90 nM)
# Outline: as §1
# [3] = system: LXRa homodimer (NR concentration 270 nM)
# Outline: as §1
# [4] = system: LXRb:RXRa (NR concentration 270 nM, RXRa partner concentration 90 nM)
# Outline: as §1
# [5] = system: LXRb homodimer (NR concentration 270 nM)
# Outline: as §1
# [6] = system: PPARa:RXRa (NR concentration 270 nM, RXRa partner concentration 90 nM)
# Outline: as §1
# [7] = system: PPARg:RXRa (NR concentration 180 nM, RXRa partner concentration 90 nM)
# Outline: as §1
# [8] = system: PPARg:RXRa 270nM:90nM, anti-RXR (NR concentration 270 nM, RXRa partner concentration 90 nM)
# Outline: as §1
# [9] = system: PPARg:RXRa 30nM:10nM, anti-RXR (NR concentration 30 nM, RXRa partner concentration 10 nM)
# Outline: as §1
# [10] = system: PPARg:RXRa 90nM:30nM, anti-RXR (NR concentration 90 nM, RXRa partner concentration 30 nM)
# Outline: as §1
# [11] = system: PPARg:RXRa DBDmut IVT, anti-RXR (DBD mutation: RXRa K156A/R161A, NR concentration 270 nM, RXRa partner concentration 90 nM)
# Outline: as §1
# [12] = system: PPARg:RXRa IVT, anti-PPARg (NR concentration 270 nM, RXRa partner concentration 90 nM)
# Outline: as §1
# [13] = system: PPARg DBDmut:RXRa IVT, anti-PPARg (DBD mutation: PPARg1 K132A/R137A, NR concentration 270 nM, RXRa partner concentration 90 nM)
# Outline: as §1
# [14] = system: PPARg DBDmut IVT, anti-PPARg (DBD mutation: PPARg1 K132A/R137A, NR concentration 270 nM)
# Outline: as §1
# [15] = system: PPARg homodimer (NR concentration 180 nM)
# Outline: as §1
# [16] = system: PXR:RXRa (NR concentration 270 nM, RXRa partner concentration 90 nM)
# Outline: as §1
# [17] = system: PXR homodimer (NR concentration 270 nM)
# Outline: as §1
# [18] = system: RARa:RXR (NR concentration 270 nM, RXRa partner concentration 90 nM)
# Outline: as §1
# [19] = system: RARa homodimer (NR concentration 270 nM)
# Outline: as §1
# [20] = system: RARb:RXRa (NR concentration 270 nM, RXRa partner concentration 90 nM)
# Outline: as §1
Sequence,PBM binding z-score [1],PBM binding z-score [2],PBM binding z-score [3],PBM binding z-score [4],PBM binding z-score [5],PBM binding z-score [6],PBM binding z-score [7],PBM binding z-score [8],PBM binding z-score [9],PBM binding z-score [10],PBM binding z-score [11],PBM binding z-score [12],PBM binding z-score [13],PBM binding z-score [14],PBM binding z-score [15],PBM binding z-score [16],PBM binding z-score [17],PBM binding z-score [18],PBM binding z-score [19],PBM binding z-score [20]
ATCTTTAGGTAAAAGTTCAGTGAATCCCGAGGAT,0.829,1.33,1.14,0.973,1.01,4.03,6.36,7.35,6.09,7.91,0.803,3.1,1.38,1.31,1.01,2.07,1.47,1.56,0.328,2.51
CTCTAAAGGTCGGTTGAGGTGAGTATACGGATAA,2.41,2.21,0.211,1.61,0.152,2.87,0.622,1.44,0.122,0.958,0.506,1.04,0.0568,0.0389,1.04,3.48,0.187,2.31,-0.146,3.31
CTACCAAGGTGACCAAGGTCGTTGATTACTATTC,0.954,0.863,0.0331,1.37,-0.415,1.82,0.763,0.769,-0.239,0.452,1.56,2.32,-0.302,-0.385,0.966,2.3,1.04,2.16,-0.214,1.65
AGAATGAGGTTATTAAGATCCGGGAATTGCGGTC,1.33,2.41,-0.0229,1.24,-0.217,2.49,1.06,1.15,0.0449,0.869,2.93,2.17,0.655,0.352,1.11,0.959,0.153,1.28,-0.0311,1.48
CATACAGGGTCTGCTAGGCCAGAGTAGGGACGGC,-0.237,-0.31,-0.443,-0.834,-0.599,-0.452,0.152,-0.899,-0.808,-0.386,-0.963,-0.162,-0.142,-0.562,0.266,-0.649,-0.0998,-0.482,0.212,0.183
CGTCAAGGTTCAAGGTAACGTAACAGAAAGCAGC,4.59,3.3,0.601,2.06,-0.166,3.56,2.25,2.63,0.331,1.55,-0.0787,0.903,-0.883,-0.847,1.12,1.87,0.422,2.3,-0.0336,3.24
ATCTCTAGGTAAGCCTCAGTTCAGTGAAGAACGC,0.31,0.658,0.468,0.438,0.861,0.35,-0.00624,0.396,-0.0235,0.487,2.22,1.13,-0.0785,0.191,0.657,1.23,0.98,0.356,0.375,0.44
TCTTGTAGATCAAGCATGTTAAGAAAGCCTGAGT,0.693,0.403,-0.106,0.334,-0.513,0.796,-0.182,1.46,2.56,2.01,1.83,0.509,0.824,-0.00587,-0.0678,0.378,0.162,0.466,0.241,-0.0485
CCTTACGGGTCACTGACACGTTATAGCATTTGGA,5.87,3.87,0.355,3.38,0.0224,5.4,4.48,4.55,1.45,3.25,3.57,3.64,1.42,0.499,1.94,3.1,0.171,3.98,0.948,3.99
GTACCAAGGTGAATTGGTCGTTGATGAGTAGGCG,0.321,0.0311,-0.495,-0.18,-0.792,0.557,0.383,0.173,-0.286,-0.112,1.6,1.85,0.108,0.076,-0.163,-0.436,-0.573,-0.15,-0.635,1.17
ACTATTAGTTGACCTAGGGCAACCGATACGACGC,1.76,2.47,2.09,2.31,1.09,2.52,1.71,1.48,0.386,0.958,1.31,2.56,0.917,1.25,1.64,2.05,0.901,2.79,0.637,2.18
TCATATAGGTAAAGGTGAAAGTGGAACGATATGA,0.702,1.31,-0.0893,1.28,-0.406,3.54,4.42,4.97,4.56,5.14,3.98,4.19,1.25,1.26,1.46,1.17,0.224,2.26,0.548,2.13
CCAGACAGGTGAAAGCTAACTCAGTCTGGTACGC,-0.364,-0.206,-0.559,-0.0941,-0.593,0.302,0.368,-0.0659,-0.35,-0.285,1.15,0.32,-0.519,-0.546,-0.106,-0.352,-0.314,-0.197,-0.137,0.542
GCTAGTTGGTCAGTAAAAGGTCGCACACCGGTCG,0.649,1.35,0.422,1.28,-0.0717,2.31,0.999,2.68,0.448,2.08,0.512,1.32,-0.491,-0.677,1.76,2.07,-0.218,2.6,0.227,2.34
CGTCCAAGGTCAGAGAGGTCAGAGAATGCCGAGT,6.45,5.34,3.4,4.53,0.508,5.1,3.75,4.28,1.33,3,2.84,3.53,0.0352,-0.116,4.06,6.31,11.8,5.66,1.75,5.18

# Reference: the supplement of paper PMC6555819
